In paper PMC7862700, “An all-to-all approach to the identification of sequence-specific readers for epigenetic DNA modifications on cytosine”:

Experiments:
Test in all cases: DAPPL (digital affinity profiling via proximity ligation, sequencing); 10 mM Tris-HCl pH 7.5, 50 mM NaCl, 1 mM DTT, 4% glycerol, room temperature, 30 min; GST-TFs on glutathione beads, 16-mer random dsDNA library, 0.1% formaldehyde crosslink after washing; high values mean tight binding
FEV = molecular target: T1, FEV (Homo sapiens, UniProt Q99581 1-238); settings: protein: recombinant; tags: N-terminal GST; dsDNA, one strand shown
T1 sequence: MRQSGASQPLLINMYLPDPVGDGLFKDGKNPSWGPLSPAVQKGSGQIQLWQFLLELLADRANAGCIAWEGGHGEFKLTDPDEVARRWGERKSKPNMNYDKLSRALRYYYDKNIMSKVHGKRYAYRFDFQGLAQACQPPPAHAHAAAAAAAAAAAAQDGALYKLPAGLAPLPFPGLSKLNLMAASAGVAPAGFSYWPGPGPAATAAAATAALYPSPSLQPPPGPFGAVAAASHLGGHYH
Outline: (§1)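 Binding signal is given per hexamer as its read frequency for a factor divided by its frequency in the tag-only sample. GST-fused human transcription factors were expressed in yeast, captured on glutathione beads, barcoded with DNA and pooled with that sample, then incubated with 200 nmole of a 16-mer random double-stranded DNA library in Tris/NaCl/DTT/glycerol buffer for 30 min at room temperature. The pools were then washed, crosslinked, proximity-ligated, amplified by PCR and sequenced on an Illumina NextSeq500.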

ETV5 = ETV5 (Homo sapiens, UniProt P41161 1-510); settings: protein: recombinant; tags: N-terminal GST; dsDNA, one strand shown
Outline: as §1

HSF1 = HSF1 (Homo sapiens, UniProt Q00613 1-529); settings: protein: recombinant; tags: N-terminal GST; chain copies: 3; dsDNA, one strand shown
Outline: as §1

SPIC = molecular target: T2, SPIC (Homo sapiens, UniProt Q8N5J4 1-248); settings: protein: recombinant; tags: N-terminal GST; dsDNA, one strand shown
T2 sequence: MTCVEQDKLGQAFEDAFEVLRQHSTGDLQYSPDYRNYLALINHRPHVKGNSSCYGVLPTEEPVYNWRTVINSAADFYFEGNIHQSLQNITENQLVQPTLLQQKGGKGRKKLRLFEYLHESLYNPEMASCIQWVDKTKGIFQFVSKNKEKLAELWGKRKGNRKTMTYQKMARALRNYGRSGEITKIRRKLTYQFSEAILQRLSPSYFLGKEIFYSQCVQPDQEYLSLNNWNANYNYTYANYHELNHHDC
Outline: as §1

ELF4 = ELF4 (Homo sapiens, UniProt Q99607 1-663); settings: protein: recombinant; tags: N-terminal GST; dsDNA, one strand shown
Outline: as §1

ELK4 = molecular target: T3, ELK4 (Homo sapiens, UniProt P28324-2 1-405); settings: protein: recombinant; tags: N-terminal GST; dsDNA, one strand shown
T3 sequence: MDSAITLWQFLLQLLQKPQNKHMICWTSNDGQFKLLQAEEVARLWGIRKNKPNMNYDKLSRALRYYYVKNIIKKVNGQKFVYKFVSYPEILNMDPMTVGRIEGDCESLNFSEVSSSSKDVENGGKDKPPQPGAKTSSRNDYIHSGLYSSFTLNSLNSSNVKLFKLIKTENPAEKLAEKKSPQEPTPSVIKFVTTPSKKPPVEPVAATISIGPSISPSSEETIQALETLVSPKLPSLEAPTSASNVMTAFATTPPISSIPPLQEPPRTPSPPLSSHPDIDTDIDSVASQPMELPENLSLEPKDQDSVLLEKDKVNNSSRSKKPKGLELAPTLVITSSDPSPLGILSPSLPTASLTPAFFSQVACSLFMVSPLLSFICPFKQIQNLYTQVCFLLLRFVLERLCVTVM
Outline: as §1

ETV2 = molecular target: T4, ETV2 (Homo sapiens, UniProt O00321 1-342); settings: protein: recombinant; tags: N-terminal GST; dsDNA, one strand shown
T4 sequence: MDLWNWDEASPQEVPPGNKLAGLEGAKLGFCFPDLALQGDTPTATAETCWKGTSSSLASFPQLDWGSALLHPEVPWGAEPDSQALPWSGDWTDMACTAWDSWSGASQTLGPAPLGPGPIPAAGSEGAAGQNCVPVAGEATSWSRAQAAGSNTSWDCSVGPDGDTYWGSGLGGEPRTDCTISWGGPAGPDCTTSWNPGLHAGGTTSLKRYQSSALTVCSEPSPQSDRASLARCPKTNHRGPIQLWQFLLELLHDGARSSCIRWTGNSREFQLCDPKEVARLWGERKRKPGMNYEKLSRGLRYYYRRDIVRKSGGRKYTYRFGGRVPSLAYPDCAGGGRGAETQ
Outline: as §1

ELF3 = molecular target: T5, ELF3 (Homo sapiens, UniProt P78545 1-371); settings: protein: recombinant; tags: N-terminal GST; dsDNA, one strand shown
T5 sequence: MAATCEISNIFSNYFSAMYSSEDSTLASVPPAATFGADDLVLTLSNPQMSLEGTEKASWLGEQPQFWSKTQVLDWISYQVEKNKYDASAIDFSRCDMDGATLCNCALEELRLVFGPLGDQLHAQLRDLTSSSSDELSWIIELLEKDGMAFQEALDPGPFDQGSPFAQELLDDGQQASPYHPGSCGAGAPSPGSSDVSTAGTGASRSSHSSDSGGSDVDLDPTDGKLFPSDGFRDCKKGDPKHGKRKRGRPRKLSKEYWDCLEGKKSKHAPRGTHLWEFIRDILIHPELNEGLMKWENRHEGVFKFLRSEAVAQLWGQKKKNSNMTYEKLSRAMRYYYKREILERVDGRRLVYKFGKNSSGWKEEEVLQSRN
Outline: as §1

CRX = CRX (Homo sapiens, UniProt O43186 1-299); settings: protein: recombinant; tags: N-terminal GST; dsDNA, one strand shown
Outline: as §1

ETV1 = ETV1 (Homo sapiens, UniProt P50549 1-477); settings: protein: recombinant; tags: N-terminal GST; dsDNA, one strand shown
Outline: as §1

CRX, sequence (O43186 whole entry): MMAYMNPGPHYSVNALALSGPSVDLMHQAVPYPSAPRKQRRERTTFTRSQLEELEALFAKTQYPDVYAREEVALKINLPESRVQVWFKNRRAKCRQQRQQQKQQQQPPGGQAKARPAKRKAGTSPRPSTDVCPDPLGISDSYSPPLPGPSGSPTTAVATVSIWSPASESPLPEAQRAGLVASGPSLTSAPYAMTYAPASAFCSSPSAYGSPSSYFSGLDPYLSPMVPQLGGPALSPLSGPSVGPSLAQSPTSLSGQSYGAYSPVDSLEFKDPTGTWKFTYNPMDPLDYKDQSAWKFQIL
ETV1, sequence (P50549 whole entry): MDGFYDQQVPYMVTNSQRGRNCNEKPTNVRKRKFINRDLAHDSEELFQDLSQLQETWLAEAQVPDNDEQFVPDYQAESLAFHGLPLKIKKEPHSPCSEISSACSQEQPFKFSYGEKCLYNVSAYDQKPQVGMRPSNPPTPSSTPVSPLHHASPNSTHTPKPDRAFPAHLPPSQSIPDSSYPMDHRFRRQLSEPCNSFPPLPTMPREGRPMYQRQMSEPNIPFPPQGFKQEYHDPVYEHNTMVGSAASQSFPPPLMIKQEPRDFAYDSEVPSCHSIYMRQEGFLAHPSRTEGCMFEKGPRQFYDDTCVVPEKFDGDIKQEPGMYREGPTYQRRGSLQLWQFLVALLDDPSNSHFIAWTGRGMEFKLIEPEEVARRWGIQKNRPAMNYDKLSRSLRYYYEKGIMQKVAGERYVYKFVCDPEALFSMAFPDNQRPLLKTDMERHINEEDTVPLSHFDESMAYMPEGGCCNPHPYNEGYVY
HSF1, sequence (Q00613 whole entry): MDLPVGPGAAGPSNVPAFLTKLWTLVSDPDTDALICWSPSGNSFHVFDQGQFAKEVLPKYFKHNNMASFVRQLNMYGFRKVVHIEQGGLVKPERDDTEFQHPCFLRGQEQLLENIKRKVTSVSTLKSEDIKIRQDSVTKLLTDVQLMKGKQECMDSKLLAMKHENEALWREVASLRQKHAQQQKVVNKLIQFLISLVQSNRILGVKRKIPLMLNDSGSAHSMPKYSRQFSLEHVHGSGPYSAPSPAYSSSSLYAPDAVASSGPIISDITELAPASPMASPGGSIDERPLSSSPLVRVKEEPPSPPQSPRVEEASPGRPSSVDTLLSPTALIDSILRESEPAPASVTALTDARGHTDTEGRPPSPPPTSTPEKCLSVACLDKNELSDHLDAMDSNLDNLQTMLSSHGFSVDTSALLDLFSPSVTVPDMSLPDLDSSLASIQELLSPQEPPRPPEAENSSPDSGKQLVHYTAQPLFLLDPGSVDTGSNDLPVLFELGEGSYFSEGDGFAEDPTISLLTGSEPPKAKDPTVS
ELF4, sequence (Q99607 whole entry): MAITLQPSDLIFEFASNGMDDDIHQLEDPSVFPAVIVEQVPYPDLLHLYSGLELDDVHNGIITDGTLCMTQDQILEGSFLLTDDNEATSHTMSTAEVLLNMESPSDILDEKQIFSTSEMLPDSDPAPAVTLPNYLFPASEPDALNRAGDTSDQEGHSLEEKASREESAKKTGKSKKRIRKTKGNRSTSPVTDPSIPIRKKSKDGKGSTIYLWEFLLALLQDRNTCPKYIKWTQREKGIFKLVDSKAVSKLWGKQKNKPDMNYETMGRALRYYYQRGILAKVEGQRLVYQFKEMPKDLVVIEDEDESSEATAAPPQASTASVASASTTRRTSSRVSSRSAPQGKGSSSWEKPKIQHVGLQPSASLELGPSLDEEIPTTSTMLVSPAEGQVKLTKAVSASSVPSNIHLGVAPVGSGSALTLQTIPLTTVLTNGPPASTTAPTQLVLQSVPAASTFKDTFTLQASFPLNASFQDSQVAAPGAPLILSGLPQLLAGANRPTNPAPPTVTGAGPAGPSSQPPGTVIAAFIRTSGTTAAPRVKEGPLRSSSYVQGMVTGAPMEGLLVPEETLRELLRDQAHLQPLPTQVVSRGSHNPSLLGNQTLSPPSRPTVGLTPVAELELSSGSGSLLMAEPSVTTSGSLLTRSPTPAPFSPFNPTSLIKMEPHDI
ETV5, sequence (P41161 whole entry): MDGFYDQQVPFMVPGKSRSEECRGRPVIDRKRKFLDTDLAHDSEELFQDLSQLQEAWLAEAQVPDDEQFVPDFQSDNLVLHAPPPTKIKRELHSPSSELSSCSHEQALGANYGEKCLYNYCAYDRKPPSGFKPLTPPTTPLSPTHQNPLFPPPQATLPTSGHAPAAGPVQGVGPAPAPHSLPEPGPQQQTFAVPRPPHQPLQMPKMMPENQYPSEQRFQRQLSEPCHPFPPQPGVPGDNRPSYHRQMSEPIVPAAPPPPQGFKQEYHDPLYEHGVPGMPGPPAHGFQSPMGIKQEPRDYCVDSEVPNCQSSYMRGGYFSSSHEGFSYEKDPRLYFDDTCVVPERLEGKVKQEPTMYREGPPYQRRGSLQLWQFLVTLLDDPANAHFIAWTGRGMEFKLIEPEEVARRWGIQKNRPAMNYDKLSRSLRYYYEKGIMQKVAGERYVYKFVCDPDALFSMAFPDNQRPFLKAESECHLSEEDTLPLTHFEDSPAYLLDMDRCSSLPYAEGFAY

## ATTTCG
FEV
  binding signal: 1.25 fold enrichment (6-mer frequency, TF over GST control)
ETV5
  binding signal: 1.26 fold enrichment (6-mer frequency, TF over GST control)
HSF1
  binding signal: 1.63 fold enrichment (6-mer frequency, TF over GST control)
SPIC
  binding signal: 1.26 fold enrichment (6-mer frequency, TF over GST control)
ELF4
  binding signal: 1.29 fold enrichment (6-mer frequency, TF over GST control)
ELK4
  binding signal: 1.49 fold enrichment (6-mer frequency, TF over GST control)
ETV2
  binding signal: 1.22 fold enrichment (6-mer frequency, TF over GST control)
ELF3
  binding signal: 1.2 fold enrichment (6-mer frequency, TF over GST control)
CRX
  binding signal: 1.45 fold enrichment (6-mer frequency, TF over GST control)
ETV1
  binding signal: 1.34 fold enrichment (6-mer frequency, TF over GST control)
